This passage reports activity, negative = inhibition results from PubChem BioAssay (NCATS).

Each structure is given as a SMILES string. Several values for one entry are separate records, joined by “and”; a condition that tells them apart may be missing. Identical values can stand only once. Inconclusive results are not listed. A number with no mark means an inactive call. Activity calls are given as the source filed them. Calls follow the shape of the dose curve; as a rule, active = well fitted curve in either direction with a large enough effect (not every such curve was filed as active); inconclusive = small, poorly fitted or top-dose-only effect, or another doubt; inactive = flat fitted curve, though single readings scatter.
% is scaled to controls: 0 for no effect and ±100 for the full control effect.

The first assay is described as follows: Stat Signaling Pathway (AID 446). The note with it: ME-180 SIE beta-lactamase reporter, IL-6 stimulated, 5 h; at 17.2 µM (top of the series). On the procedure: NCGC Assay Overview: The IL-6/STAT signaling pathway was assayed in ME-180 cervical carcinoma cells by a beta-lactamase reporter gene controlled by a STAT Inducible Element (SIE). This reporter is induced by IL-6 at 40 pM AC50 and inhibited by the pan JAK inhibitor, 2-(1,1-Dimethylethyl)-9-fluoro-3,6-dihydro-7H-benz[h]-imidaz[4,5-f]isoquinolin-7-one, at approximately 10 nM AC50. Plated cells were incubated overnight and on the following day, stimulated with 40 pM IL-6 for 5 hrs. The assay was screened at the AC50 of IL-6 activation to identify both inhibitors and activators of IL-6/STAT signaling.
NCGC Assay Protocol Summary: Cells were trypsinized, washed in assay medium (AM, OPTI MEM with 0.5% fetal bovine serum, 0.1 mM nonessential amino acids, 1 mM sodium pyruvate, 10mM HEPES pH 7.3, 100U/ml penicillin, and 100 ug/ml streptomycin) and suspended at 6 x 10e5/ml in AM. Approximately […] cells in 5 uL/well was dispensed into 1536 well plates and the cells were incubated overnight at 37 C. 23 nL of compound were delivered by a pin tool and 1 uL of IL-6 (40 pM final concentration in AM) was added. After centrifugation at 1000 rpm for less than a minute, plates were incubated at 37C for 5 hrs. One uL of detector mix (LiveBLAzerTM, Invitrogen) was added, the plates incubated at room temperature for 2.5 hrs, and fluorescence intensity at 460 and 530 nm emission was measured at 405 nm excitation by an Envision (Perkin Elmer) or Safire II (Tecan). Data were normalized by GeneData to the controls for AC90 stimulation (300 pM IL-6) and to AC90 inhibition (125 nM Jak inhibitor, 40 pM IL-6 in AM).
For `C[N+]1(C)CCN(c2ccccc2)CC1`, the activity, negative = inhibition was -10%.

Still in this assay, the particulars now being: ME-180 SIE beta-lactamase reporter, IL-6 stimulated, 5 h; at 38 µM (top of the series).
`C[N+]1(C)CCN(c2ccccc2)CC1`: the activity, negative = inhibition is -4.82%.

The same assay, now with this note: ME-180 (cervical carcinoma) SIE beta-lactamase reporter, IL-6 stimulated, 5 h; at 38 µM (top of the series) unless noted.
In the case of `CCCN(CCC)CCc1c[nH]c2ccc(C(N)=O)cc12`, the activity, negative = inhibition was 22.9%.
Regarding `Cc1[nH]c2ccc(O)cc2c1CCN`, the activity, negative = inhibition was 6.41%.
Turning to `O=C1C=CC(=O)C=C1`, the activity, negative = inhibition was -5.57%.
Turning to `N#CC(C#N)=Cc1cc(O)c(O)c(O)c1`, the activity, negative = inhibition was 2.4%.
Turning to `Clc1ccc(N2C[C@H]3CC[C@@H](C2)N3)nn1`, the activity, negative = inhibition is 37.1%.
Turning to `CCC1(C)CC(=O)NC(=O)C1`, the activity, negative = inhibition was -0.442% [at 17.2 µM].
`CN1CCc2cccc(Cl)c2CC1`: the activity, negative = inhibition is 15.3%.
On to `C[C@@H]1O[C@H](C[N+](C)(C)C)CS1`, for which the activity, negative = inhibition is 19.2%.
The same measure, in the same setting: the figure for `CCCN(CCC)CCc1ccc(O)c(O)c1` is -14.3%; for `O=[N+]([O-])c1cc(O)c(O)c([N+](=O)[O-])c1` it is 48.1%; for `CP(=O)(O)C1=CCNCC1` it is -9.22%.
On the same count and under the same terms, with `C[N+](C)(C)CC#CCOC(=O)Nc1cccc(Cl)c1` the figure was -8.8%; with `c1ccc2c(N3CCNCC3)cccc2c1`, -46.5%; with `CC(C)[C@@]1(NC(=O)[C@@H]2C[C@@H]3c4cccc5[nH]cc(c45)C[C@H]3N(C)C2)O[C@@]2(O)[C@@H]3CCCN3C(=O)[C@H](Cc3ccccc3)N2C1=O`, -26.4% [at 17.2 µM].
Turning to `N#CCCN`, the activity, negative = inhibition was 20.4%.
In the case of `CCS(=O)(=O)Nc1cccc(C(=C2CCCCC2)c2cnc[nH]2)c1`, the activity, negative = inhibition was -26.3%.
Still for that read-out and setting: the figure for `C[C@@H]1[C@@H]2Cc3ccc(O)cc3[C@@]1(C)CCN2CC1CC1` is -18.1%; for `c1cc2c(c(NC3=NCCN3)c1)CCCC2` it is 4.34% [at 7.69 µM].
Consider `CC(C)(C)c1cc(O)ccc1O`, for which the activity, negative = inhibition was -2.67% [at 7.69 µM].
Take `Nc1ccc(CCN2CCN(c3cccc(C(F)(F)F)c3)CC2)cc1`: the activity, negative = inhibition is -17.7%.
On the same count and under the same terms, with `O=S(=O)(O)c1cc(O)ccc1O` the figure was 11.9% [at 17.2 µM]; with `CCC(=O)O[C@@](Cc1ccccc1)(c1ccccc1)[C@@H](C)CN(C)C`, 5.74% [at 17.2 µM]; with `CCCN(CCC)C1Cc2cc(OC)c(OC)cc2C1`, 21.3%.
`CCCN1CCc2cc(O)cc3c2[C@H]1Cc1ccc(O)c(O)c1-3`: the activity, negative = inhibition is 39.4%.
On to `NCCc1c[nH]c2ccc(C(N)=O)cc12`, for which the activity, negative = inhibition was 4.94%.
In the case of `C[N+](C)(C)CCOC(=O)CBr`, the activity, negative = inhibition is -5.3%.
For `CCCCCCC(C)(C)c1ccc([C@@H]2C[C@H](O)CC[C@H]2CCCO)c(O)c1`, the activity, negative = inhibition is -25.8%.
With `CCCn1c(=O)c2[nH]c(C3CCCC3)nc2n(CCCOC(=O)c2ccc(S(=O)(=O)F)cc2)c1=O`, the activity, negative = inhibition was -25.7%.
Regarding `COc1ccc2[nH]c3c(c2c1)CCNC3`, the activity, negative = inhibition is 9.97%.
For the molecule `O=C(O)c1cc[c]([Hg][Cl])cc1`, the activity, negative = inhibition is -0.208%.
For the molecule `Clc1cc(I)cc(Cl)c1NC1=NCCN1`, the activity, negative = inhibition is -14.2%.
Same read-out and setting: the figure for `CCCN(CCC)[C@H]1CCc2c(F)ccc(O)c2C1` is 3.16% and 1.48%; for `CN1CCC(c2c[nH]c3ccc(O)cc23)CC1` it is -0.0693%; for `O=S1(=O)N(CCN2CC=C(c3c[nH]c4cc(F)ccc34)CC2)c2cccc3c2N1CCC3` it is 22.3%.
In the case of `CC(C)NP(=O)(NC(C)C)OP(=O)(NC(C)C)NC(C)C`, the activity, negative = inhibition is -17.3%.
With `O=[N+]([O-])c1ccc2nc(N3CCNCC3)ccc2c1`, the activity, negative = inhibition was 2.58%.
Regarding `C[C@H](N)CN1CCc2ccc(Br)cc21`, the activity, negative = inhibition was -29.5%.
`Cc1c2ccncc2c(C)c2c1[nH]c1ccccc12`: the activity, negative = inhibition was 128% [activator] [at 17.2 µM] (active) and 142% [activator] [at 17.2 µM] (active).
